These results are taken from PMC7862700, “An all-to-all approach to the identification of sequence-specific readers for epigenetic DNA modifications on cytosine”.

What all share (assay): DAPPL (digital affinity profiling via proximity ligation, sequencing); 10 mM Tris-HCl pH 7.5, 50 mM NaCl, 1 mM DTT, 4% glycerol, room temperature, 30 min; GST-TFs on glutathione beads, 16-mer random dsDNA library, 0.1% formaldehyde crosslink after washing; high values mean tight binding
Holding throughout (settings): protein: recombinant; tags: N-terminal GST; dsDNA, one strand shown

Experiment [1] addresses T1, ERF (Homo sapiens, UniProt P50548 1-548).
T1 sequence: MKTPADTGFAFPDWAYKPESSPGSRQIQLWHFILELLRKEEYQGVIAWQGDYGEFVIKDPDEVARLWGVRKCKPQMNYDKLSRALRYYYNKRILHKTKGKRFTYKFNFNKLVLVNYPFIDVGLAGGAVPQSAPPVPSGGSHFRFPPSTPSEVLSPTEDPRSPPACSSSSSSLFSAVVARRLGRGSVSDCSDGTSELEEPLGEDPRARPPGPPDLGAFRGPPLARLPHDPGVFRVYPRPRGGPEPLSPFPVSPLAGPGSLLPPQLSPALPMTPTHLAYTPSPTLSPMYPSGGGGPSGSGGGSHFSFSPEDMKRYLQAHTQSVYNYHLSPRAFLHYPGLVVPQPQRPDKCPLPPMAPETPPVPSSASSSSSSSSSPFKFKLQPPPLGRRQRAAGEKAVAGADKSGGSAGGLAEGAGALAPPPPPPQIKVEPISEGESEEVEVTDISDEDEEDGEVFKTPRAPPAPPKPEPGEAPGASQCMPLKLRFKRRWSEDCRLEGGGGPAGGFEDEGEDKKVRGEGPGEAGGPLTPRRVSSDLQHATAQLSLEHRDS
The method, boiled down: (§1)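 GST fusions of human transcription factors were expressed in yeast and captured with glutathione beads. Once given DNA barcodes and pooled alongside a tag-only sample, they were incubated for 30 min at room temperature with 200 nmole of a random double-stranded 16-mer DNA library in Tris/NaCl/DTT/glycerol buffer, then washed, crosslinked (0.1% formaldehyde), proximity-ligated, PCR-amplified and sequenced on an Illumina NextSeq500. The binding signal of each hexamer is its read frequency for a factor divided by its frequency for the tag-only sample.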

In experiment [2] the target is T2, ETV3L (Homo sapiens, UniProt Q6ZN32 1-361).
T2 sequence: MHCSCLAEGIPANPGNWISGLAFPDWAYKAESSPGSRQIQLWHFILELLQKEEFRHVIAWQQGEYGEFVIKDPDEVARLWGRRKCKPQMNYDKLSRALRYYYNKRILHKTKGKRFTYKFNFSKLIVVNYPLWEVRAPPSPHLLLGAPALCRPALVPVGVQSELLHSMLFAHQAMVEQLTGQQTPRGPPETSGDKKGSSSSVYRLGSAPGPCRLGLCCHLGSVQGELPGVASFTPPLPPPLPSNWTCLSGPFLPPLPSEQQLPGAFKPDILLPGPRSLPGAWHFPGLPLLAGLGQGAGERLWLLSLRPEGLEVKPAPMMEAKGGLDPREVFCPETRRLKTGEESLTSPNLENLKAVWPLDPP
In a few lines:
as §1

In experiment [3] the target is T3, ETS2 (Homo sapiens, UniProt P15036 1-469).
T3 sequence: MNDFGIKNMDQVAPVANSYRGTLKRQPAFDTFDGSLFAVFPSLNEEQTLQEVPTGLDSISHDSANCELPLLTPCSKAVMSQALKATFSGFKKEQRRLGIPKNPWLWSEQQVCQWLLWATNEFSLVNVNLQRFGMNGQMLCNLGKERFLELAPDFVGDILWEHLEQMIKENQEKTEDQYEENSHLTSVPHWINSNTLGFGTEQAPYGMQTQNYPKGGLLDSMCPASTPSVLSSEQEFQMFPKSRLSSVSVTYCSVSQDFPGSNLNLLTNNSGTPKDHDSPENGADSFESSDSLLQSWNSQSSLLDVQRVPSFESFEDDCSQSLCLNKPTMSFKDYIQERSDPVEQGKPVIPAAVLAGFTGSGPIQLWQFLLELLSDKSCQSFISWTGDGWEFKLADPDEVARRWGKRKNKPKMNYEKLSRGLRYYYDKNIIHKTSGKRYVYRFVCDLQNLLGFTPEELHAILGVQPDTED
The method, boiled down: as §1

Experiment [4] concerns the target T4, SPDEF (Homo sapiens, UniProt O95238 1-335).
T4 sequence: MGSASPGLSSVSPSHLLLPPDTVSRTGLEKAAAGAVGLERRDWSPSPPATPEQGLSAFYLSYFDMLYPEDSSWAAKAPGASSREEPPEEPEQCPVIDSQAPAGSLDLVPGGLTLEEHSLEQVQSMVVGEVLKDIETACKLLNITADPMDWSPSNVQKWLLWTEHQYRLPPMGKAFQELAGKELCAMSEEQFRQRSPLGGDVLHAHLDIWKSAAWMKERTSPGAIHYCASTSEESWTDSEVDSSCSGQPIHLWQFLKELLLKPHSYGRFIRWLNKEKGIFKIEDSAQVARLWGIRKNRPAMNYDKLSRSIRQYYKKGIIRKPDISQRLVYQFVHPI
The method, boiled down: as §1

For experiment [5], the target named is T5, ETV7 (Homo sapiens, UniProt Q9Y603 1-341).
T5 sequence: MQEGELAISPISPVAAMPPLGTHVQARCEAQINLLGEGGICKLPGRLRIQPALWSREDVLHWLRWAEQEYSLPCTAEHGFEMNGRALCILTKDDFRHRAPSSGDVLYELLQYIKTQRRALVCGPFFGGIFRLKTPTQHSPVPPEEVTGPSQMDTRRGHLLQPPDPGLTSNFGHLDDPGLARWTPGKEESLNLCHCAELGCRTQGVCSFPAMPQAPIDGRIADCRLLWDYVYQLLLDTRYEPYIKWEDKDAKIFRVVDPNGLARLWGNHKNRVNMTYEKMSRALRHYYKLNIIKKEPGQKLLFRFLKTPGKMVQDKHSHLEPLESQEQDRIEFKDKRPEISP
The method, boiled down: as §1

Experiment [6] addresses T6, ELF5 (Homo sapiens, UniProt Q9UKW6-2 1-255).
T6 sequence: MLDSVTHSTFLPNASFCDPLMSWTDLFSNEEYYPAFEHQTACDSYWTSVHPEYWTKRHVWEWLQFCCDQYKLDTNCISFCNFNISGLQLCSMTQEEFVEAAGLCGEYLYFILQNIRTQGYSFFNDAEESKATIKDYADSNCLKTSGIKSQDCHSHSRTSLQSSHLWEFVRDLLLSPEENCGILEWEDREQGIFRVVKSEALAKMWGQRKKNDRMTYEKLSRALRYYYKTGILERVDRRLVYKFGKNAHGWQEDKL
The method, boiled down:
as §1

The target of experiment [7] is T7, ETV3 (Homo sapiens, UniProt P41162-2 1-143).
T7 sequence: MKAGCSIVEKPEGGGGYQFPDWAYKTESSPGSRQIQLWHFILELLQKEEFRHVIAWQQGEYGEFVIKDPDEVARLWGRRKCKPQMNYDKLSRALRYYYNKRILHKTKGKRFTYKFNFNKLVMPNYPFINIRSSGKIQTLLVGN
In a few lines: as §1

In experiment [8] the target is ETV6 (Homo sapiens, UniProt P41212 1-452). In a few lines: as §1
Sequence of ETV6 (P41212 whole entry): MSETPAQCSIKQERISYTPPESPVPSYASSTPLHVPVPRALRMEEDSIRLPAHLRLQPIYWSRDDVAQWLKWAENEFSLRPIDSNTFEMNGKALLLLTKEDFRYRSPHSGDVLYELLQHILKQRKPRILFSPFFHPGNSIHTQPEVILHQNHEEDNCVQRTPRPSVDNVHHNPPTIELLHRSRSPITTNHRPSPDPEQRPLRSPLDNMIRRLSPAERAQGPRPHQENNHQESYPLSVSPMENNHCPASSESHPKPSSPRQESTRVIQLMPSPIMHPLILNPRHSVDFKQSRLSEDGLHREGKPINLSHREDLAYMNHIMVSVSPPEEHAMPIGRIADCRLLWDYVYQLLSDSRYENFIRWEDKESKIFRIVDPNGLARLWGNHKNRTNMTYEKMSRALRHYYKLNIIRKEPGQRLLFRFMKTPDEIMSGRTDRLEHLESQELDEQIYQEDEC

In the case of GGAACT, the binding signal is 1.48 fold enrichment (6-mer frequency, TF over GST control) in experiment [1]; 1.71 fold enrichment (6-mer frequency, TF over GST control) in experiment [2]; 1.88 fold enrichment (6-mer frequency, TF over GST control) in experiment [3]; 1.94 fold enrichment (6-mer frequency, TF over GST control) in experiment [4]; 1.56 fold enrichment (6-mer frequency, TF over GST control) in experiment [5]; 2.25 fold enrichment (6-mer frequency, TF over GST control) in experiment [6]. Besides, the binding signal in experiment [7] is 1.93 fold enrichment (6-mer frequency, TF over GST control); in experiment [8] it was 1.84 fold enrichment (6-mer frequency, TF over GST control).
As to TGCTCA, the binding signal in experiment [1] was 1.5 fold enrichment (6-mer frequency, TF over GST control); in experiment [2] it was 1.31 fold enrichment (6-mer frequency, TF over GST control); in experiment [3], 1.36 fold enrichment (6-mer frequency, TF over GST control); in experiment [4], 1.28 fold enrichment (6-mer frequency, TF over GST control); in experiment [5], 1.54 fold enrichment (6-mer frequency, TF over GST control); in experiment [6] it was 1.38 fold enrichment (6-mer frequency, TF over GST control). Also, the binding signal in experiment [7] is 1.24 fold enrichment (6-mer frequency, TF over GST control); in experiment [8], 1.28 fold enrichment (6-mer frequency, TF over GST control).
Regarding GGGCTC, the binding signal is 1.28 fold enrichment (6-mer frequency, TF over GST control) in experiment [1]; 1.32 fold enrichment (6-mer frequency, TF over GST control) in experiment [2]; 1.14 fold enrichment (6-mer frequency, TF over GST control) in experiment [3]; 1.09 fold enrichment (6-mer frequency, TF over GST control) in experiment [4]; 1.18 fold enrichment (6-mer frequency, TF over GST control) in experiment [5]; 1.12 fold enrichment (6-mer frequency, TF over GST control) in experiment [6]. The binding signal in experiment [7] is 1.22 fold enrichment (6-mer frequency, TF over GST control); in experiment [8] it was 1.19 fold enrichment (6-mer frequency, TF over GST control).
For TATGGT, the binding signal in experiment [1] is 1.18 fold enrichment (6-mer frequency, TF over GST control); in experiment [2] it was 1.24 fold enrichment (6-mer frequency, TF over GST control); in experiment [3] it was 1.33 fold enrichment (6-mer frequency, TF over GST control); in experiment [4], 1.35 fold enrichment (6-mer frequency, TF over GST control); in experiment [5], 1.21 fold enrichment (6-mer frequency, TF over GST control); in experiment [6] it was 1.24 fold enrichment (6-mer frequency, TF over GST control). Moreover, the binding signal in experiment [7] was 1.34 fold enrichment (6-mer frequency, TF over GST control); in experiment [8] it was 1.24 fold enrichment (6-mer frequency, TF over GST control).
TGGAAT: the binding signal in experiment [1] is 1.22 fold enrichment (6-mer frequency, TF over GST control); in experiment [2], 1.3 fold enrichment (6-mer frequency, TF over GST control); in experiment [3] it was 1.3 fold enrichment (6-mer frequency, TF over GST control); in experiment [4] it was 1.28 fold enrichment (6-mer frequency, TF over GST control); in experiment [5], 1.27 fold enrichment (6-mer frequency, TF over GST control); in experiment [6], 1.18 fold enrichment (6-mer frequency, TF over GST control). Besides, the binding signal in experiment [7] is 1.24 fold enrichment (6-mer frequency, TF over GST control); in experiment [8], 1.15 fold enrichment (6-mer frequency, TF over GST control).
On to GTTCAT, for which the binding signal in experiment [1] was 1.11 fold enrichment (6-mer frequency, TF over GST control); in experiment [2] it was 1.16 fold enrichment (6-mer frequency, TF over GST control); in experiment [3], 1.16 fold enrichment (6-mer frequency, TF over GST control); in experiment [4], 1.18 fold enrichment (6-mer frequency, TF over GST control); in experiment [5] it was 1.05 fold enrichment (6-mer frequency, TF over GST control); in experiment [6], 1.1 fold enrichment (6-mer frequency, TF over GST control). The binding signal in experiment [7] is 1.1 fold enrichment (6-mer frequency, TF over GST control); in experiment [8] it was 1.17 fold enrichment (6-mer frequency, TF over GST control).
Regarding TCTACG, the binding signal in experiment [1] is 1.46 fold enrichment (6-mer frequency, TF over GST control); in experiment [2], 1.4 fold enrichment (6-mer frequency, TF over GST control); in experiment [3] it was 1.41 fold enrichment (6-mer frequency, TF over GST control); in experiment [4] it was 1.33 fold enrichment (6-mer frequency, TF over GST control); in experiment [5], 1.36 fold enrichment (6-mer frequency, TF over GST control); in experiment [6], 1.35 fold enrichment (6-mer frequency, TF over GST control). For the same sequence, the binding signal in experiment [7] was 1.32 fold enrichment (6-mer frequency, TF over GST control); in experiment [8] it was 1.2 fold enrichment (6-mer frequency, TF over GST control).
As for ATTGGG, the binding signal in experiment [1] is 1.31 fold enrichment (6-mer frequency, TF over GST control); in experiment [2], 1.15 fold enrichment (6-mer frequency, TF over GST control); in experiment [3], 1.12 fold enrichment (6-mer frequency, TF over GST control); in experiment [4], 1.19 fold enrichment (6-mer frequency, TF over GST control); in experiment [5], 1.11 fold enrichment (6-mer frequency, TF over GST control); in experiment [6], 1.11 fold enrichment (6-mer frequency, TF over GST control). In addition, the binding signal is 1.15 fold enrichment (6-mer frequency, TF over GST control) in experiment [7] and 1.16 fold enrichment (6-mer frequency, TF over GST control) in experiment [8].
On to TCTTTT, for which the binding signal in experiment [1] was 1.46 fold enrichment (6-mer frequency, TF over GST control); in experiment [2], 1.54 fold enrichment (6-mer frequency, TF over GST control); in experiment [3] it was 1.47 fold enrichment (6-mer frequency, TF over GST control); in experiment [4] it was 1.4 fold enrichment (6-mer frequency, TF over GST control); in experiment [5], 1.56 fold enrichment (6-mer frequency, TF over GST control); in experiment [6], 1.43 fold enrichment (6-mer frequency, TF over GST control). In addition, the binding signal is 1.5 fold enrichment (6-mer frequency, TF over GST control) in experiment [7] and 1.41 fold enrichment (6-mer frequency, TF over GST control) in experiment [8].
